Assay results published in PubChem BioAssay AID430 (Sanford-Burnham Center for Chemical Genomics, 2006).
In all, about 63,000 compounds went through this assay and about 1,100 (1.7%) were called active. No stated cut-off is given here; in the data, active means cytotoxicity above about 50%; inactive means the rest. The sample as a whole holds a higher share of actives than the screen did. Measured potencies and affinities stand elsewhere.

Experiment: cytotoxicity in HPDE-C7 cells, cell-based, fluorescence, HTS (AID 430);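 further: cells exposed to compound for 48 hours before viability readout; 0% = vehicle and 100% = reference cytotoxic drug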
Settings: HPDE-C7 pancreatic duct cells viability, at 10 µM, stronger effect = higher value

Row | Structure (SMILES) | cytotoxicity
1 | O=C(CN(Cc1ccco1)C(=O)CNS(=O)(=O)c1ccccc1)NCc1ccc(F)cc1 | -1.3% (inactive)
2 | CC1(N2CCOCC2)CC2(O)C(=[N+]1[O-])CCc1nonc12 (stereo unspecified) | 12.8% (inactive)
3 | O=C(c1nn2c(C(F)(F)F)cc(-c3ccco3)nc2c1Br)N1CCCc2ccccc21 | 51.8% (active)
4 | COc1ccc2nc(NC(=O)Cc3ccc(OC)c(S(=O)(=O)N4CCOCC4)c3)sc2c1 | 13.1% (inactive)
5 | C=CCn1c(SCC(=O)N2CCN(C(=O)c3ccco3)CC2)nc2sc(CC)cc2c1=O | -4.1% (inactive)
6 | Cc1ccc2oc3c(c(=O)c2c1)C(c1ccc(F)cc1)N(CCCN1CCOCC1)C3=O (stereo unspecified) | -11.5% (inactive)
7 | CCCCOC(=O)C(C)Nc1n[nH]c(=O)[nH]c1=O (stereo unspecified) | 8.9% (inactive)
8 | O=C(O)C1C2CCC(O2)C1C(=O)NCCC1=CCCCC1 (stereo unspecified) | 21.4% (inactive)
9 | CC(C)CCNC(=O)CN(CCN1CCOCC1)C(=O)Cn1nnc(-c2ccc(F)cc2)n1 | 4.5% (inactive)
10 | CCOC(=O)COc1ccc(S(=O)(=O)NCCC2=CCCCC2)cc1 | 50.3% (active)
11 | FC(F)C(F)(F)C(F)(F)C(F)(F)c1cc(-c2ccccc2)n[nH]1 | 83.3% (active)
12 | Cc1ccc2c(COn3nnc4ccc(S(=O)(=O)N(C)C)cc43)cc(=O)oc2c1C | -2.2% (inactive)
13 | O=C(CSc1nnc(NCc2ccccc2)s1)c1ccco1 | -4.8% (inactive)
14 | CCC(=O)N1CCc2cc(Br)cc(S(=O)(=O)N3CCCCCC3)c21 | -12.2% (inactive)
15 | C=CCNC(=O)C1CC(c2cccc(OC)c2)=NO1 (stereo unspecified) | -8.4% (inactive)
16 | COc1ccc(NC(=O)c2ocnc2C)cc1OC | -32.7% (inactive)
17 | CCc1c(C)nc2ncnn2c1N1CCC(C(=O)N2CCN(c3ccc(F)cc3)CC2)CC1 | -1.9% (inactive)
18 | CC(C)=CC(=O)Nc1ccccc1Br | -7.7% (inactive)
19 | c1cncc(-c2nnc(SCc3nc4ccccc4[nH]3)o2)c1 | -14.6% (inactive)
20 | CCOC(=O)CNC(=O)C(Cc1ccccc1)NS(=O)(=O)c1cccs1 (stereo unspecified) | 2.5% (inactive)
21 | Cc1c(NC(=O)Nc2cccc(Cl)c2)c(=O)n(-c2ccccc2)n1C | -2.1% (inactive)

Row | Structure (SMILES) | cytotoxicity
22 | O=c1nc(-c2ccccc2)cc(-c2ccccc2)[nH]1 | -1.2% (inactive)
23 | CCc1cc(=O)oc2cc(C)cc(O)c12 | 0% (inactive)
24 | COc1cccc(-c2nc(NC(C)(C)C)c3ccccc3n2)c1O | 10.9% (inactive)
25 | O=C(CCn1c(=O)oc2ccccc21)N1CCN(c2ccccc2F)CC1 | 1.4% (inactive)
26 | Cc1cc(C)c2c3c(c(-c4ccccc4)n2n1)c(=O)n(C)c(=O)n3C | -6.5% (inactive)
27 | COC(=O)c1ccc2c(c1)N(Cc1nc(-c3cccc(C)c3)oc1C)C(=O)C1CCCN21 (stereo unspecified) | 55.8% (active)
28 | Cc1c(Cl)cccc1NC(=O)CC(C(=O)O)C1CCCO1 (stereo unspecified) | 7.8% (inactive)
29 | Cc1ccc2c(c1)c1ncnc(N3CCOCC3)c1n2C | -13.7% (inactive)
30 | COc1ccc(-n2nnnc2SCC(=O)c2ccc(O)c(O)c2)cc1 | 17.9% (inactive)
31 | CCCc1n[nH]c2c1C(=O)CC(C)(C)C2 | 1.7% (inactive)
32 | CC(=O)Nc1ccc(C(=O)Nc2ccc(S(=O)(=O)NCC3CCCO3)cc2)cc1 (stereo unspecified) | -3.3% (inactive)
33 | CSc1nc(SCC(=O)NCc2ccco2)c2c3c(sc2n1)COC(C)(C)C3 | 51% (active)
34 | CCCCCc1cc(O)c2c(C)cc(=O)oc2c1 | 50.3% (active)
35 | Cc1nn(CCCC(=O)N2CCc3ccccc3C2)c(=O)c2cc3sccc3n12 | -7.2% (inactive)
36 | c1ccc(Nc2c3c(nc4ncnn24)CCC3)cc1 | -24.1% (inactive)
37 | CCOc1cc2[nH]c(=O)n(CCC(=O)N3CCN(c4ccccc4OC)CC3)c(=O)c2cc1OCC | -8.1% (inactive)
38 | CCCC(=O)c1ccc(N2CCN(C(=O)c3ccc(Br)cc3)CC2)c(F)c1 | -6.3% (inactive)
39 | c1ccc(Nc2ncnc3c2oc2ccccc23)cc1 | -9.3% (inactive)
40 | CC(=O)Nc1ccc(C(=O)CSc2nc3ccccc3n2CC(=O)N2CCCC2)cc1 | 5% (inactive)
41 | CCn1c(COc2cccc(C)c2)nnc1SCC(=O)N1CCCC1 | -3.1% (inactive)
42 | COCCCN(C(=O)Nc1ccccc1)C(C)c1ccncc1 (stereo unspecified) | 4.9% (inactive)

Row | Structure (SMILES) | cytotoxicity
43 | CC(=O)Nc1ccc(S(=O)(=O)N2CCCc3ccccc32)cc1 | 37.8% (inactive)
44 | CN(C)C(=O)N1CCC(C(=O)NCc2ccc(F)cc2)CC1 | -10.1% (inactive)
45 | COc1cc(-c2nnc3sc(-c4cccs4)nn23)cc(OC)c1OC | 75.8% (active)
46 | COc1cc2c(cc1OC)C1Cc3ccc(OC)c(OC)c3CN1CC2 (stereo unspecified) | -10.2% (inactive)
47 | Cc1ccnc(SCC(=O)Nc2oc(-c3ccccc3)c(-c3ccccc3)c2C#N)n1 | 24.1% (inactive)
48 | Cc1c2c(nc3nc4ccccc4n13)CC(C)(C)CC2=O | 0.8% (inactive)
49 | CCOC(=O)Nc1ccc2c(c1)Sc1ccccc1N2C(=O)CCN1CCOCC1 | 11.7% (inactive)
50 | COC(=O)c1[nH]c2cc(OC)ccc2c1NC(=O)CCN1CCN(Cc2ccc3c(c2)OCO3)CC1 | -20.7% (inactive)
51 | CCCSc1nnc(Sc2nnnn2-c2ccccc2)s1 | 81% (active)
52 | CCC(C)[C@@H](NC(=O)OC(C)(C)C)c1nnc(S(=O)(=O)Cc2cccc(C)c2)o1 (stereo partly specified) | 5.7% (inactive)
53 | COCCCNC(=O)CN(Cc1ccc(Cl)cc1)S(C)(=O)=O | -2.6% (inactive)
54 | c1ccc2nc3c(nc2c1)sc1nc2ccccc2n13 | -6.8% (inactive)
55 | Nc1nc2nccc(-c3ccc(Cl)cc3)n2n1 | 3.6% (inactive)
56 | CCOC(=O)c1[nH]nc(C(=O)c2ccc(Br)cc2)c1O | -10.7% (inactive)
57 | COc1ccc(C(C#N)N2CCCCCC2)cc1OC (stereo unspecified) | 2.4% (inactive)
58 | O=C(CN(C1CC1)S(=O)(=O)c1ccc(S(=O)(=O)N2CCCCCC2)cc1)Nc1ccccc1 | 7.4% (inactive)
59 | COc1ccc(C2=NOC(C(=O)N3CCOCC3)C2)cc1OC (stereo unspecified) | -3.2% (inactive)
60 | O=C(NCc1ccccn1)c1cc2cc(Br)ccc2oc1=O | 4.9% (inactive)
61 | O=S(=O)(c1ccc(Br)s1)N1CCN(c2ccccc2)CC1 | -10.8% (inactive)
